# Data: PubChem BioAssay (EPA / NIEHS)
# Records with an inconclusive call do not appear. Calls of active or inactive are those of the source. The calls were made as follows: active = hit-call score of the fitted dose curve at least 0.9, where 1 is the maximum; inconclusive = response in the unintended direction; inactive = score below 0.9.
# How the values were obtained:
# [1] = target: human Dual Specificity Protein Phosphatase 3 (DUSP3), DUSP3 (gene 1845) (UniProt P51452); assay: NVS_ENZ_hDUSP3: NovaScreen (NVS) Enzymatic Assay for human Dual Specificity Protein Phosphatase 3 (DUSP3) (AID 2283152);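 also: phosphatase activity of recombinant human DUSP3 on a fluorogenic substrate without cells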
# Outline: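 Cell-free fluorescence-intensity enzyme activity assay with recombinant protein and substrate; loss of signal fitted relative to DMSO baseline. Primary screen in duplicate at 25 uM, actives then run in concentration series; measured 0 h after dosing.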
# [2] = target: human Esterase Plasma (ES), BCHE (gene 590) (UniProt P06276); assay: NVS_ENZ_hES: NovaScreen (NVS) Enzymatic Assay for human Esterase Plasma (ES) (AID 2283157)
# Outline: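 Primary single-concentration screen at 25 uM in duplicate, then concentration-response to a 50 uM top dose. Human plasma esterase activity detected colorimetrically after 0.25 h incubation, with DMSO as baseline.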
# [3] = target: human Casein Kinase 1-delta (CK1D), CSNK1D (gene 1453) (UniProt P48730); assay: NVS_ENZ_hCK1D: NovaScreen (NVS) Enzymatic Assay for human Casein Kinase 1-delta (CK1D) (AID 2283148)
# Outline: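 Recombinant human CK1-delta, cell-free; fluorescent substrate with electrophoretic mobility-shift separation of product, read 1 h after dosing. Single 25 uM duplicate screen, then concentration-response up to 50 uM; loss of signal vs DMSO.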
# [4] = target: human Colony Stimulating Factor 1 Receptor (CSF1R), CSF1R (gene 1436) (UniProt P07333); assay: NVS_ENZ_hCSF1R: NovaScreen (NVS) Enzymatic Assay for human Colony Stimulating Factor 1 Receptor (CSF1R) (AID 2283150)
# Outline: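 Compounds screened in duplicate at 25 uM, then concentration-response (top 50 uM) for those passing threshold such as 30% inhibition; recombinant CSF1R activity measured 1 h post-dosing via fluorescent substrate/product mobility-shift separation, loss of signal versus DMSO.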
# [5] = target: human Epidermal Growth Factor Receptor (EGFR), EGFR (gene 1956) (UniProt P00533); assay: NVS_ENZ_hEGFR: NovaScreen (NVS) Enzymatic Assay for human Epidermal Growth Factor Receptor (EGFR) (AID 2283151)
# Method: (§1) NVS_ENZ_hEGFR is a biochemical, single-readout assay that uses extracted gene-proteins in a cell-free assay. Measurements were taken 1 hour after chemical dosing in a 384-well plate.NVS_ENZ_hEGFR is one of one assay component(s) measured or calculated from the NVS_ENZ_hEGFR assay. It is designed to make measurements of enzyme activity, a form of enzyme reporter, as detected with fluorescence intensity signals by Fluorescence and electrophoretic mobility shift technology.Data from the assay component NVS_ENZ_hEGFR was analyzed into 1 assay endpoint. This assay endpoint, NVS_ENZ_hEGFR, was analyzed in the positive analysis fitting direction relative to DMSO as the negative control and baseline of activity. Using a type of enzyme reporter, loss-of-signal activity can be used to understand changes in the enzymatic activity as they relate to the gene EGFR. Furthermore, this assay endpoint can be referred to as a primary readout, because this assay has produced multiple assay endpoints where this one serves a enzymatic activity function. To generalize the intended target to other relatable targets, this assay endpoint is annotated to the kinase intended target family, where the subfamily is receptor tyrosine kinase.
# Binding assays used specific radioligands (tritiated, iodinated) with non-radioactive competitive displacement ligands in agonist or antagonist protocols (as indicated) and various reference compounds and inhibitors to titrate specific binding to receptors and transporters. Most enzyme assays (CYPs, kinases, phosphatases, proteases, HDACs) used recombinant protein and specific substrates (fluorescence mostly, some colorimetric and radioactive) and inhibitors, followed by a biochemical separation of substrate and product. All assays for the biochemical HTS were initially run in duplicate at a single concentration (10 uM for CYP450 assays and 25 uM for all others). Assay-chemical combinations meeting a pre-defined threshold (e.g., 30% inhibition and other criteria defined below) were then run in singleton concentration-response format with maximum concentration of 20 uM for CYPs and 50 uM for all others. Each assay was run with positive and negative controls, and concurrent controls on every plate. The follow-up (secondary) screen tested active chemical-pairs in concentration series, as well as a few additional assays not tested in the primary screen, some selected negative inactives, and several cases re-run in the concentration series for confirmatory purposes.
# [6] = target: human Elastase, ELANE (gene 1991) (UniProt P08246); assay: NVS_ENZ_hElastase: NovaScreen (NVS) Enzymatic Assay for human Elastase (AID 2283153)
# Outline: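 Concentration-response to 50 uM max, run singly for chemicals passing a threshold (e.g., 30% inhibition) in a duplicate 25 uM single-point screen. Neutrophil-derived human elastase, absorbance read-out of enzyme activity at 1.5 h; DMSO baseline.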
# [7] = target: human Ephrin type-B Receptor 2 (EphB2), EPHB2 (gene 2048) (UniProt P29323); assay: NVS_ENZ_hEphB2: NovaScreen (NVS) Enzymatic Assay for human Ephrin type-B Receptor 2 (EphB2) (AID 2283156)
# Outline: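 Compounds were first tested in duplicate at 25 uM, with hits rerun singly in concentration series up to 50 uM. Enzyme activity on fluorescent substrate was read at 1 h by mobility-shift separation, scored as signal loss relative to DMSO.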
# [8] = target: CDK2 (gene 1017) (UniProt P24941); assay: NVS_ENZ_hCDK2: NovaScreen (NVS) Enzymatic Assay for human Cyclin-Cependent Kinase 2 (CDK2) (AID 2283144)
# Method: as §1, with “NVS_ENZ_hCDK2” for “NVS_ENZ_hEGFR”, “plate.NVS_ENZ_hCDK2” for “plate.NVS_ENZ_hEGFR”, “NVS_ENZ_hCDK2,” for “NVS_ENZ_hEGFR,”, “CDK2.” for “EGFR.”, “serine/threonine” for “receptor tyrosine”, “kinase. […]” for “kinase.”
# [9] = target: human Caspase 8 (CASP8), CASP8 (gene 841) (UniProt Q14790); assay: NVS_ENZ_hCASP8: NovaScreen (NVS) Enzymatic Assay for human Caspase 8 (CASP8) (AID 2283146)
# Outline: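 The primary screen tested compounds in duplicate at a single 25 uM concentration, with actives followed up in concentration series. Activity of recombinant (E. coli) protease was measured by fluorescence 1 h post-dose, as signal loss against DMSO.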
# [10] = target: human Ephrin type-A Receptor 2 (EphA2), EPHA2 (gene 1969) (UniProt P29317); assay: NVS_ENZ_hEphA2: NovaScreen (NVS) Enzymatic Assay for human Ephrin type-A Receptor 2 (EphA2) (AID 2283155)
# Outline: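 Enzyme activity of recombinant EphA2 read by fluorescence after mobility-shift separation, 1 h after dosing. Chemicals first tested at 25 uM (duplicate); those passing threshold run as concentration series, top 50 uM, single replicate, relative to DMSO.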
# Sequence of human Esterase Plasma (ES), BCHE (gene 590) (P06276 whole entry, looked up): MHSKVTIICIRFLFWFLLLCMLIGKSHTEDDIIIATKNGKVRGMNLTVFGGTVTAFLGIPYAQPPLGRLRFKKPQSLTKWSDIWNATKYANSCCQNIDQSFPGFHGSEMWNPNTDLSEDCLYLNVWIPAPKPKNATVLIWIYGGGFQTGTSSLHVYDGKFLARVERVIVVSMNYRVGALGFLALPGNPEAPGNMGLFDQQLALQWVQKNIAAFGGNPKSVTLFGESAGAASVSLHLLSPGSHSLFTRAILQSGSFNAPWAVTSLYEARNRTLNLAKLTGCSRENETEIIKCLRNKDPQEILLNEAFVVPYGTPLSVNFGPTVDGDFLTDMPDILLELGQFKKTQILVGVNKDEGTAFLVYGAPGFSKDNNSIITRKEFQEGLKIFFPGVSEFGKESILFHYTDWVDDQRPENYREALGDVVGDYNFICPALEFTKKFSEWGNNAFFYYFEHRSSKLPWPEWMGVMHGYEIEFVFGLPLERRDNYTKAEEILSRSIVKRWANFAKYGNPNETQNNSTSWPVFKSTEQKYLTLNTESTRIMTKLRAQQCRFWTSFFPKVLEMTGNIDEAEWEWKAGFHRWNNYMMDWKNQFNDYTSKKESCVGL
# Sequence of human Epidermal Growth Factor Receptor (EGFR), EGFR (gene 1956) (P00533 whole entry, looked up): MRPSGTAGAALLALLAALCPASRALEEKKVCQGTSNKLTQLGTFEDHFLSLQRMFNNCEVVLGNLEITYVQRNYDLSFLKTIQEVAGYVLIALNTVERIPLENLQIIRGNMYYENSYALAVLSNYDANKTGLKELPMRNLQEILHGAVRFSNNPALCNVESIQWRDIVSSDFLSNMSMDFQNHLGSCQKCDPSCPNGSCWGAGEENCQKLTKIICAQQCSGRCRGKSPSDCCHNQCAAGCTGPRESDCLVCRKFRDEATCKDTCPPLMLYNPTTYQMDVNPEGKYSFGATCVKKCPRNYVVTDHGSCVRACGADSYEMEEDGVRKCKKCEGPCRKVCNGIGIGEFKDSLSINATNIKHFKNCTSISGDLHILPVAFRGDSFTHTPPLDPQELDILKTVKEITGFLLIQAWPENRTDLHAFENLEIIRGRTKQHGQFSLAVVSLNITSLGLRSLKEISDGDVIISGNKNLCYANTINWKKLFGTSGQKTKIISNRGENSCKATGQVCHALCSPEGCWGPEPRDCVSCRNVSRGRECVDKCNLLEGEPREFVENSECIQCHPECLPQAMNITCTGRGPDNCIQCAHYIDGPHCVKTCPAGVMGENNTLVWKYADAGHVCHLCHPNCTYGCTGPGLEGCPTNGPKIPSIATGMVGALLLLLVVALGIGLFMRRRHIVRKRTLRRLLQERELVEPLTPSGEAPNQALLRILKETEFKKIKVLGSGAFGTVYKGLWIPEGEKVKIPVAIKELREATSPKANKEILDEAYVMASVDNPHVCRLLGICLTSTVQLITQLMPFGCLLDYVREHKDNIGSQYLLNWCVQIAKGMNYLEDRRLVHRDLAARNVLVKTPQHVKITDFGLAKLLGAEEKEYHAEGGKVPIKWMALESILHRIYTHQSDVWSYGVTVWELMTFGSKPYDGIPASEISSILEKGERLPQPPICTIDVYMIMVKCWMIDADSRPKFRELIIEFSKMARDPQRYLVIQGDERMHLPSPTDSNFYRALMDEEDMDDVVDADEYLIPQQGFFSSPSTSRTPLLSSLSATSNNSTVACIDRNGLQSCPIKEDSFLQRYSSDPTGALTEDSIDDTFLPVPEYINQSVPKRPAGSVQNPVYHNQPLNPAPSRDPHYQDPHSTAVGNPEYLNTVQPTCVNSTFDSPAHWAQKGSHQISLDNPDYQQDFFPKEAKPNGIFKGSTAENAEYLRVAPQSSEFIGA
# Sequence of human Dual Specificity Protein Phosphatase 3 (DUSP3), DUSP3 (gene 1845) (P51452 whole entry, looked up): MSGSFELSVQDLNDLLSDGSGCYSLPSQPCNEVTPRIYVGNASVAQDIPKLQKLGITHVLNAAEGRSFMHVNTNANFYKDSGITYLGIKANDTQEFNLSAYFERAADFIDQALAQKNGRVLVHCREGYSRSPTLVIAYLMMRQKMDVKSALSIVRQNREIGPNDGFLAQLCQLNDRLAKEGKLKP
# Sequence of human Colony Stimulating Factor 1 Receptor (CSF1R), CSF1R (gene 1436) (P07333 whole entry, looked up): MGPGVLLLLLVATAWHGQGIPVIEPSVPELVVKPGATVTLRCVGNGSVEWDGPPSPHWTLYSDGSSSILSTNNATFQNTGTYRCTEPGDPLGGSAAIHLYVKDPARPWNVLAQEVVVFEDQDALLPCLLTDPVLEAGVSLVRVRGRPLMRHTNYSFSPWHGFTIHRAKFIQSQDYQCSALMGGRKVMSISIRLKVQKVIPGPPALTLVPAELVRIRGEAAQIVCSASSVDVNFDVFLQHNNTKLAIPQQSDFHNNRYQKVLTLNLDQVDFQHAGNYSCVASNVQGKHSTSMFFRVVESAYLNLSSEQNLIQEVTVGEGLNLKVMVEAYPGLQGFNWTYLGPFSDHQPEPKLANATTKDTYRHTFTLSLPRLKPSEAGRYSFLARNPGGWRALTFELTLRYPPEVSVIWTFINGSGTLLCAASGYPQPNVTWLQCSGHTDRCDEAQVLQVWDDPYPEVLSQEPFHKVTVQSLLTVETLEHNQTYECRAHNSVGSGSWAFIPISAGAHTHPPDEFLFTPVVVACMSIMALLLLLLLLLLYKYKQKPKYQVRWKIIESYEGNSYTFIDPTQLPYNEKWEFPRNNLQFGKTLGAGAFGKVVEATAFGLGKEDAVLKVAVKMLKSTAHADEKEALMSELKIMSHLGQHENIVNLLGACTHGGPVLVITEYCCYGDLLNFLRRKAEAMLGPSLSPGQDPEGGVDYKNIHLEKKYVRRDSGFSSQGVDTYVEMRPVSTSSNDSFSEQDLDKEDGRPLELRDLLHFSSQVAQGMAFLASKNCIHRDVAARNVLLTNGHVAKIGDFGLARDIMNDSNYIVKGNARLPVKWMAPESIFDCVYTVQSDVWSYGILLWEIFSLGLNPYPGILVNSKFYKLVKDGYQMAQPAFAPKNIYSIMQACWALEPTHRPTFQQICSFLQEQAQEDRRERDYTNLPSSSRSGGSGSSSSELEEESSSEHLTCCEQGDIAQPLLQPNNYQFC
# Sequence of human Casein Kinase 1-delta (CK1D), CSNK1D (gene 1453) (P48730 whole entry, looked up): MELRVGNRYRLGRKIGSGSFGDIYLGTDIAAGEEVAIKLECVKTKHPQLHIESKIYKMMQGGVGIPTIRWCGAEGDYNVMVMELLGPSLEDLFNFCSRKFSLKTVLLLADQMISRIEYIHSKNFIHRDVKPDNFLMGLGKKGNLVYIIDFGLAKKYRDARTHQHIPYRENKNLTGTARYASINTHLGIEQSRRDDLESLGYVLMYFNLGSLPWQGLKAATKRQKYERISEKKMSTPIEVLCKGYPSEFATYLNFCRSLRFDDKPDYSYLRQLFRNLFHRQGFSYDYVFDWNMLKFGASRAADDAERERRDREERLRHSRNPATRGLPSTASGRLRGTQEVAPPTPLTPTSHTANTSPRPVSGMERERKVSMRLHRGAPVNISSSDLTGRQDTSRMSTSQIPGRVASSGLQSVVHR
# Sequence of human Ephrin type-A Receptor 2 (EphA2), EPHA2 (gene 1969) (P29317 whole entry, looked up): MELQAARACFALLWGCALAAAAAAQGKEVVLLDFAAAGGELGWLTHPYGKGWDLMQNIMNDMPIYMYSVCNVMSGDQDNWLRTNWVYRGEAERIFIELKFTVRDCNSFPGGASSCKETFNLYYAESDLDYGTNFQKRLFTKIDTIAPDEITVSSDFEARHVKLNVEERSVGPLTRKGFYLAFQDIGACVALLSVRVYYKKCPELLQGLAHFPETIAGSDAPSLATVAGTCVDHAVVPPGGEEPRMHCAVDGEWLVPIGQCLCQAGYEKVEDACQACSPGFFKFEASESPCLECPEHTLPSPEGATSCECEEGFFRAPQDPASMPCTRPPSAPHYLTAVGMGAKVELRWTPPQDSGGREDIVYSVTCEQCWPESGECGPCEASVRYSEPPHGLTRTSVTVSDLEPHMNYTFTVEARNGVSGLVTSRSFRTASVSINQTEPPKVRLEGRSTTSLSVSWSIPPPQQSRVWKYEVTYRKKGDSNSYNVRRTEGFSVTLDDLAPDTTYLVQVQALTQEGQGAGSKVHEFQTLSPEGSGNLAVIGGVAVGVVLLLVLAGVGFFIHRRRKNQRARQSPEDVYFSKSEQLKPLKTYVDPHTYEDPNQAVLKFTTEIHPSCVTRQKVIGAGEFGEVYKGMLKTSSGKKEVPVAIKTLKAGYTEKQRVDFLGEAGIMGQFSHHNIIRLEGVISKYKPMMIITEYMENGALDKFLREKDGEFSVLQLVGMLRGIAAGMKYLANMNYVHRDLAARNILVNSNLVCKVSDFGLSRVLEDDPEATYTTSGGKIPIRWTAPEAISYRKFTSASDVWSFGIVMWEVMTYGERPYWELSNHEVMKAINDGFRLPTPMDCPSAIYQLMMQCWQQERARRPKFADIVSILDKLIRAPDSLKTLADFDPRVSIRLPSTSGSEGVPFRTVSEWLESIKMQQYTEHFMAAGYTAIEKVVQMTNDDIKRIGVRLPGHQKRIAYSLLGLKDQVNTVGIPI
# Sequence of human Elastase, ELANE (gene 1991) (P08246 whole entry, looked up): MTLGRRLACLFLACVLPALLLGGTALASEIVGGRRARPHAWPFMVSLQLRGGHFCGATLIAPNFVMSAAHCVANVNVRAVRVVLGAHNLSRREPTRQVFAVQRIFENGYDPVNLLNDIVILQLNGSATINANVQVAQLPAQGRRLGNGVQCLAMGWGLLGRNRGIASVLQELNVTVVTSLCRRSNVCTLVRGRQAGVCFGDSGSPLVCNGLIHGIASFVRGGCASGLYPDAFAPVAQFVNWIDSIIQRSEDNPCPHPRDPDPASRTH
smiles,measurement,setting,value
O=c1oc2ccccc2c(O)c1C(CC(O)c1ccc(-c2ccc(Br)cc2)cc1)c1ccccc1 (stereo not drawn),AC50,[1],9.57 µM (active)
CCOC(=O)CCN(SN(C)C(=O)Oc1cccc2c1OC(C)(C)C2)C(C)C,AC50,[1],9.03 µM (active)
same,AC50,[2],14 µM (active)
CCCCCCCCCCCCc1cccc(S(=O)(=O)O)c1,AC50,[3],28.6 µM (active)
same,AC50,[4],17.3 µM (active)
same,AC50,[5],19.6 µM (active)
same,AC50,[1],16.8 µM (active)
same,AC50,[6],26.7 µM (active)
same,outcome,[7],inactive
Clc1cccc(Cl)c1Cl,outcome,[5],inactive
CC(C)O.CC(C)O.OCCN(CCO)CCO.OCCN(CCO)CCO.[Ti],AC50,[8],0.003 µM (active)
same,AC50,[9],1.13 µM (active)
same,AC50,[3],10.8 µM (active)
same,AC50,[1],10.3 µM (active)
N#Cc1cccnc1,outcome,[8],inactive
same,outcome,[4],inactive
same,outcome,[10],inactive
CCOP(=O)(OCC)OC(=CCl)c1ccc(Cl)cc1Cl,AC50,[2],1.22 µM (active)
CN(C)C(=S)S,AC50,[1],8.6 µM (active)
Cc1cc(C(C)(C)c2ccc(O)c(C)c2)ccc1O,AC50,[1],12.5 µM (active)
CCN(CC)C(=O)C(Cl)=C(C)OP(=O)(OC)OC,AC50,[2],25 µM (active)
CCOP(=S)(OCC)OP(=S)(OCC)OCC,AC50,[1],17 µM (active)
same,AC50,[2],2.56 µM (active)
CCCCCCCCCCCCOS(=O)(=O)O,AC50,[5],36.5 µM (active)
same,AC50,[10],40.8 µM (active)
O=C(N[C@H]1CN2CCC1CC2)c1ccc2c(c1)OCCO2,outcome,[4],inactive
same,outcome,[5],inactive
CCOC(=O)C(SP(=S)(OC)OC)c1ccccc1 (stereo not drawn),AC50,[1],18.7 µM (active)
same,AC50,[2],4.29 µM (active)
Nc1ccc(N)cc1,outcome,[2],inactive
O=C(O)C1(c2ccc3c(c2)OC[C@H](Cc2ccc(-c4ccccc4)cc2)[C@H]3O)CCCC1,AC50,[1],13.8 µM (active)
same,AC50,[6],17.7 µM (active)
N#CCCC(Br)(C#N)CBr (stereo not drawn),AC50,[2],19.2 µM (active)
